Shown is part of a subset that was picked to be rich in hits.
RECQ1 inh: blocks DNA unwinding by human RECQ1 | RECQ1 DNA unwinding, red fluorescence kinetic read | Potency, µM (highest dose often 57.3 µM), without a hit: top-dose activity, negative = inhibition, hits mostly inhibitors | actives 0.54% (n = 240,000) | AID 2549;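 note: plate controls were vehicle for no effect and no enzyme for full effect; nearly all actives have a fitted effect of over 30% in size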
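50 nM RECQ1T1 preincubated 15 min with compound in Tris pH 8.0 buffer with MgCl2, DTT, Tween-20 and 2.5 ug/ml poly(dI-dC); started with 200 nM TAMRA/BHQ-2 forked duplex and 2 mM ATP. Unwinding read as fluorescence (525/598 nm), two reads 2 h apart.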
APE1 inh-1: inhibitors of human APE1 endonuclease; P27695; recombinant APE1, TAMRA/BHQ-2 abasic DNA cleavage fluorescence; Potency, µM (titrated, usually from 65.8 µM), for inactives: top-dose activity change, negative = inhibition, usual class: inhibitors; actives 0.35% (n = 350,000); AID 2517;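 note: plate controls were vehicle for no effect and reference inhibitor for full effect; nearly all actives have a fitted effect of over 55% in size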
Target sequence (P27695 whole entry, looked up): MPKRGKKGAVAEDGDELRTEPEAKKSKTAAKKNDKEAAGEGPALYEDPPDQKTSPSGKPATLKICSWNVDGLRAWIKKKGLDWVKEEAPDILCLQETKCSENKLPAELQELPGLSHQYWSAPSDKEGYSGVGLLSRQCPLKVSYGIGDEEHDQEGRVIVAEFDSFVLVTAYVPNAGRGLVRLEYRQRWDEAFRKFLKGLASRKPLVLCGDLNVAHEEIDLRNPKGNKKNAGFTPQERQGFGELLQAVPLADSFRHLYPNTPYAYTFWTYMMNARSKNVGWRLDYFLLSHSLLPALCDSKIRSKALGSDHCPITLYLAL
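Enzyme (0.75 nM final) and test compound are incubated 15 min at room temperature before adding 50 nM quenched THF abasic-site duplex. Cleavage dequenches TAMRA, followed at 525/598 nm over three reads one minute apart.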
PKM2 act: PKM2 (human) enzyme activation; purified PKM2, Kinase-Glo ATP luminescence, activation; response scale: 0% is enzyme alone, no compound; Potency, µM (titrated, usually from 57.5 µM), for inactives: at the highest dose activation, usual class: activators; actives 0.34% (n = 260,000); AID 1631; note: nearly all actives have a fitted effect of over 55% in size
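ATP formation by purified human PK-M2, quantified via coupled luciferase luminescence after 1 h at room temperature with 0.1 mM ADP and 0.5 mM PEP final.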
BLM inh: blocks DNA unwinding by human BLM helicase | P54132 | recombinant BLM DNA unwinding, fluorescence dequenching | Potency, µM (doses to about 56.1 µM), inactives show top-dose activity change, negative = inhibition, actives largely listed as inhibitors | actives 0.2% (n = 350,000);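 note: plate controls were vehicle for no effect and no enzyme for full effect; nearly all actives have a fitted effect of over 35% in size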
JMJD2E inh: JMJD2E (human) inhibition; B2RXH2; JMJD2E catalytic domain, FDH-coupled NADH fluorescence (FDH is formaldehyde dehydrogenase); Potency, µM (doses to about 57.1 µM), for inactives: at the highest dose activity change, negative = inhibition, most hits filed as inhibitors; actives 1.6% (n = 230,000); AID 2147; active = well fitted inhibition curve with a large enough effect, not every such curve was filed as active; inconclusive = small, poorly fitted or top-dose-only effect, or another doubt; inactive = no such curve, though single readings can be large or run the other way;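 note: 0% = wells with enzyme and -100% = buffer wells without enzyme; nearly all actives have a fitted effect of over 50% in size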
Target sequence (B2RXH2 1-337 limits assumed): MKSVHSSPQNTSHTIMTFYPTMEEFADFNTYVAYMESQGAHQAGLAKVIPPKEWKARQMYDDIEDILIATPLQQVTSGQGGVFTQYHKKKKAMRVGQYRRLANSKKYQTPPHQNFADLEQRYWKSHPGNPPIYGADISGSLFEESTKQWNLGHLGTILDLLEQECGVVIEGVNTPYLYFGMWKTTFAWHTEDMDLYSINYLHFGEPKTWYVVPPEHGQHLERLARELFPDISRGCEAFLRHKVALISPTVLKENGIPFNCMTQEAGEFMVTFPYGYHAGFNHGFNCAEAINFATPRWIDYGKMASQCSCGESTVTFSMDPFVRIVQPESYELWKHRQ
APE1 dye cs: DNA dye displacement counter-screen activity. shares compounds with APE1 inh-1. DNA fluorescent dye displacement counterscreen, fluorescence. Potency, µM (doses to about 28.5 µM), inactives show at the top dose activity change, negative = inhibition, usual class: inhibitors. actives 7% (n = 480). AID 2564;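 note: loss of thiazole orange fluorescence as the dye is displaced from duplex DNA; 0% = ThO with dsDNA and no compound and -100% = ThO without dsDNA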
Endo IV inh: blocks E. coli endonuclease IV DNA cleavage; actives 4% (n = 560); E. coli Endo IV, fluorogenic AP-site DNA cleavage; Potency, µM (titrated, usually from 27.1 µM), without a hit: at the top dose activity change, negative = inhibition, most hits filed as inhibitors; shares compounds with APE1 inh-1;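 note: plate controls were uninhibited enzyme wells for no effect and no enzyme buffer wells for full effect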
APE1 inh-2: APE1 (human) endonuclease inhibition, confirmation; shares compounds with APE1 inh-1; purified APE1, fluorogenic abasic-site DNA cleavage; Potency, µM (top dose mostly 57.1 µM), without a hit: top-dose activity change, negative = inhibition, usual class: inhibitors; actives 44% (n = 750); note: nearly all actives have a fitted effect of over 30% in size
APE1 FP inh: displaces DNA from human APE1 in FP assay. shares compounds with APE1 inh-1. APE1 binding to TAMRA-labelled double-stranded DNA, fluorescence polarization displacement. Potency, µM (top dose mostly 28.5 µM), for inactives: at the highest dose activity, negative = inhibition, usual class: inhibitors. actives 7% (n = 480). AID 2573
Numbers without * were called inactive; ! = a repeat was not active; [ ] = another dose, or the depositor's remark. Unless noted, calls come from the whole dose curve; as a rule, active = well fitted curve in the direction sought with a large enough effect; inconclusive = small, poorly fitted or top-dose-only effect, or another doubt; inactive = no such curve, though single readings can be large; an effect the other way counts as inactive or inconclusive. Unless noted, % is set by controls: 0 for no effect and ±100 for the full control effect; potency is the fitted concentration of half-maximal effect.

What do the screens show for `[O][C@H]1[C@@H](O)[C@@H](CO)O[C@@H](O[C@@H]2[C@@H]3OC[C@H]2O[C@H](O[C@@H]2[C@@H](O)[C@H](C[C@@H]4[C@@H]5OC[C@H]4O[CH][C@@H]5O)O[C@H](CO)[C@@H]2OS(=O)(=O)O)[C@@H]3OS(=O)(=O)O)[C@@H]1O`?
RECQ1 inh: 3.98µM*; APE1 inh-1: 10µM*; BLM inh: inconclusive; APE1 dye cs: -12.1%[57.1 µM]; Endo IV inh: 13.5%[57.1 µM]; APE1 inh-2: 7.08µM*; APE1 FP inh: -29.1%[57.1 µM]

How did O=C(NC(Cc1ccccc1)C(=O)O)/C(=C/c1ccc(F)cc1)NC(=O)c1ccccc1 (stereo not drawn) do in these assays?
RECQ1 inh: -2.3%; APE1 inh-1: 13.4%; PKM2 act: -3.3%; BLM inh: 5.6%; JMJD2E inh: 4.6%

Results for CC(C)COC[C@H](CN(Cc1ccccc1)c1ccccc1)N1CCCC1 ?
RECQ1 inh: inactive; APE1 inh-1: 2.0%[21 µM]; BLM inh: 5.2%[21.4 µM]; JMJD2E inh: -1.5%[25.5 µM]

How did O=C(CCc1n[nH]c(=O)[nH]c1=O)N/N=C/c1ccco1 do in these assays?
RECQ1 inh: -12.5%; APE1 inh-1: 20µM*; PKM2 act: 9.9%; BLM inh: -15.4%; JMJD2E inh: 17.2%; APE1 dye cs: -11.0%; Endo IV inh: -5.3%; APE1 inh-2: 17.8µM*; APE1 FP inh: inconclusive

Results for CC1(CC(=O)N/N=C/c2cc([N+](=O)[O-])c(O)cc2O)OCCO1 ?
RECQ1 inh: -26.8%; APE1 inh-1: 14.1µM*; PKM2 act: -4.0%; BLM inh: -9.6%; JMJD2E inh: 15.8µM*; APE1 dye cs: inconclusive; Endo IV inh: -3.6%; APE1 inh-2: 12.6µM*; APE1 FP inh: inconclusive

Results for Cc1cc(C)c2c(CC(=O)Nc3ccc(S(=O)(=O)N4CCCC(C)C4)cc3)coc2c1 (stereo not drawn) ?
BLM inh: -10.6%

Results for Cc1ccc(-n2cccc2/C=C2/NC(=O)N(CC(=O)Nc3cccc(C)c3)C2=O)cc1 ?
RECQ1 inh: 1.2%; APE1 inh-1: -3.8%; PKM2 act: 1.4%; BLM inh: -2.9%; JMJD2E inh: inconclusive

How did O=S(=O)(NC1CCCCC1)c1cccc(-c2nnc(-c3ccccc3)o2)c1 do in these assays?
RECQ1 inh: inactive; APE1 inh-1: inconclusive; PKM2 act: 16.3%; BLM inh: -4.8%; JMJD2E inh: inconclusive; APE1 dye cs: 1.1%; Endo IV inh: -6.3%; APE1 inh-2: -3.6%[24.4 µM]; APE1 FP inh: -9.8%

What do the screens show for `CC(C)(C)C(=O)CSc1ncnc2c1cnn2Cc1ccccc1`?
APE1 inh-1: 9.4%; BLM inh: -8.2%

What do the screens show for `O[C@@](CCN1CCCCC1)(c1ccccc1)C1CCCCC1`?
RECQ1 inh: 3.5%[25.9 µM]; APE1 inh-1: -72.2%[21 µM]; BLM inh: -1.7%[21.4 µM]; JMJD2E inh: 2.3%[25.5 µM]; APE1 dye cs: -3.2%; Endo IV inh: 17.3%; APE1 inh-2: 2.2%[24.4 µM]; APE1 FP inh: inconclusive

Results for N#CC(C#N)=C1C=C2C=C(N3CCOCC3)CCC2CC1 (stereo not drawn) ?
RECQ1 inh: inactive; APE1 inh-1: -9.2%; PKM2 act: 1.8%; BLM inh: -22.3%; JMJD2E inh: -3.0%

Results for CCOC(=O)CNC(=O)CSc1nnc(-c2ccco2)n1Cc1ccco1 ?
RECQ1 inh: -13.8%; APE1 inh-1: 31.6µM*; PKM2 act: -8.6%; BLM inh: 2.6%; JMJD2E inh: inconclusive; APE1 dye cs: inconclusive; Endo IV inh: 1.6%; APE1 inh-2: -9.7%[24.4 µM]; APE1 FP inh: -93.0%

Results for O=C(O)c1cc2cc(Cl)ccc2[nH]1 ?
RECQ1 inh: 4.0%; APE1 inh-1: -0.4%; BLM inh: 2.8%; JMJD2E inh: 4.4%

Results for O=c1cc2c(=O)oc3cc(O)c(O)oc3c2c(O)c1O ?
RECQ1 inh: 4.47µM*; APE1 inh-1: 0.355µM*; PKM2 act: -7.2%; BLM inh: -5.5%; JMJD2E inh: 3.98µM*; APE1 dye cs: inconclusive; Endo IV inh: 187.0%; APE1 inh-2: 0.126µM*; APE1 FP inh: 1.8%

Results for Cc1cc2c(cc1S(=O)(=O)Nc1cccc(C)c1C)OCC(=O)N2 ?
APE1 inh-1: 29.3%; PKM2 act: inconclusive; BLM inh: -0.1%

Results for [N-]=[N+]=Nc1ccc(C(=O)CSC[C@H](NC(=O)CC[C@H](N)C(=O)O)C(=O)NCC(=O)O)cc1 ?
RECQ1 inh: -4.8%; APE1 inh-1: inconclusive; JMJD2E inh: -1.1%; Endo IV inh: -23.5%[57.1 µM]; APE1 inh-2: -61.2%

How did NC(N)=NCCC[C@H](N)C(=O)NCC(=O)N[C@@H](CC(=O)O)C(=O)O do in these assays?
RECQ1 inh: -13.1%; APE1 inh-1: -6.6%; BLM inh: 4.7%

What do the screens show for `COc1ccc(-c2nc3n(n2)C(=O)CC(c2ccco2)S3)cc1` (stereo not drawn)?
RECQ1 inh: -8.2%; APE1 inh-1: inconclusive; PKM2 act: 3.0%; BLM inh: -7.5%; JMJD2E inh: -10.9%; APE1 dye cs: -8.0%; Endo IV inh: 5.3%; APE1 inh-2: inconclusive; APE1 FP inh: -17.4%

Results for O=C(/C=C/c1cn(CC(O)CN2CCCCCC2)c2ccccc12)c1ccc(Br)cc1 (stereo not drawn) ?
BLM inh: 1.5%

How did O=c1cc(-c2ccccc2)oc2cc(O)c(O)c(O)c12 do in these assays?
RECQ1 inh: 28.2µM*; APE1 inh-1: 5.62µM*; BLM inh: 15.8µM*!; JMJD2E inh: 12.6µM*; APE1 dye cs: 1µM*; Endo IV inh: 186.1%[57.1 µM]; APE1 inh-2: 0.631µM*; APE1 FP inh: 17.9%[57.1 µM]

Results for Cc1ccc(CN2C(=O)N/C(=C\c3ccc(-c4ccc(C(=O)O)cc4C)o3)C2=O)cc1 ?
RECQ1 inh: inconclusive; APE1 inh-1: 15.8µM*; PKM2 act: 8.9%; BLM inh: -17.4%; JMJD2E inh: inconclusive; APE1 dye cs: inconclusive; Endo IV inh: 13.4%; APE1 inh-2: inconclusive; APE1 FP inh: -0.3%

How did CC(C)C[C@@H](CC(=O)N[C@@H](CCCN)CC(=O)N[C@@H]1CCNC[C@H]1C(=O)N[C@H](CC(=O)N[C@@H](CCC(=O)O)CC(=O)O)CC(C)C)NC(=O)[C@@H]1CCCC[C@H]1N do in these assays?
RECQ1 inh: 2.8%; APE1 inh-1: 1.3%; BLM inh: 0.2%; JMJD2E inh: -13.3%

What do the screens show for `C[C@@H]1/C=C\CC(=O)OC[C@H](C)C(=O)N[C@@H](Cc2ccccc2)C(=O)OC1`?
RECQ1 inh: inactive[11.5 µM]; APE1 inh-1: inconclusive; BLM inh: 0.0%[12.4 µM]
